As a reminder, the AC50 is the midpoint of the concentration-response curve, whichever way the signal moves.

“And” between values parts separate entries of the source, which are not always exact repeats. Equal entries are not always repeated. Records with an inconclusive call do not appear. The source made the active and inactive calls. The calls were made as follows, unless noted: active = hit-call score of the fitted dose curve at least 0.9, where 1 is the maximum; inactive = score below 0.9.

Read-out in assay [1]: E-selectin (Homo sapiens) (UniProt P16581)
The assay can be described thus: BSK_SAg_Eselectin: BioMAP Diversity Plus: SAg Assay for Eselectin Biomarker Activity (AID 2283091). To be noted: primary human HUVEC with PBMC; actives raise or lower the signal. In a few lines:
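Cell-surface E-selectin is read by ELISA at 24 h in the SAg co-culture of HUVEC and PBMC. Curves are fitted in both directions relative to DMSO. Parallel SRB total-protein staining tracks overt toxicity.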

Read-out in assay [2]: Monokine induced gamma interferon (MIG), CXCL9 (gene 4283)
The assay can be described thus: BSK_SAg_MIG: BioMAP Diversity Plus: SAg Assay for Monokine induced gamma interferon (MIG) Biomarker Activity (AID 2283092). To be noted: primary human HUVEC with PBMC; actives raise or lower the signal. Summed up:
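Endothelial cells and PBMC were co-cultured, exposed to test chemicals, and sampled 24 h later. MIG was measured by ELISA, and responses were fitted in both directions relative to DMSO.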

Assay [3] in a line: BSK_SAg_PBMCCytotoxicity: PBMC Cytotoxicity Assessment in the BioMAP Diversity Plus: SAg Assay (AID 2283093).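 Also: PBMC viability measured as Alamar Blue reduction fluorescence at 546/580 nm; fitted both ways against DMSO so a hit may be loss or gain of signal.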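 As to AC50: PBMC superantigen activated with SEB plus TSST-1 one hour after compound addition.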 Particulars: primary human HUVEC with PBMC. In a few lines: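 Compound added to 75,000 PBMC/well for 1 h; SEB and TSST-1 then added at 20 ng/mL final each; 90 h incubation; Alamar Blue 6 h; read 546/580 nm ex/em. Activity fitted bidirectionally relative to DMSO baseline.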

Read-out in assay [4]: Interleukin-8 (IL8), CXCL8 (gene 3576)
The assay can be described thus: BSK_SAg_IL8: BioMAP Diversity Plus: SAg Assay for Interleukin-8 (IL8) Biomarker Activity (AID 2283094). To be noted: primary human HUVEC with PBMC; actives raise or lower the signal. In a few lines: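 Human umbilical vein endothelial cells co-cultured with peripheral blood mononuclear cells; IL-8 measured by ELISA 24 h after chemical dosing. Bidirectional concentration-response fitting used DMSO as negative control and activity baseline.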

A short description of assay [5]: BSK_SAg_Proliferation: Cell Proliferation Assessment in the BioMAP Diversity Plus: SAg Assay (AID 2283095).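 Also: relative cell number as total protein by SRB absorbance in sub-confluent culture.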 Particulars: primary human HUVEC with PBMC. Summed up: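 Human umbilical vein endothelial cells co-cultured with peripheral blood mononuclear cells; total protein measured by sulforhodamine B staining (0.1% SRB after 10% TCA fixation), absorbance at 560 nm, at 96 h. Bidirectional fit against DMSO baseline.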

Assay [6] is described as follows: BSK_SAg_SRB: Viability Assessment in the BioMAP Diversity Plus: SAg Assay (AID 2283096).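 Also: cells read one day after compound addition; hits may be either gain or loss of signal compared with DMSO.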 Particulars: primary human HUVEC with PBMC. In a few lines:
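Total protein by sulforhodamine B staining, 24 h after dosing, in HUVEC–PBMC co-culture; DMSO-referenced bidirectional fitting.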

The target in assay [7] is human CYP19A1, CYP19A1 (gene 1588) (UniProt P11511). The assay can be described thus: NVS_ADME_hCYP19A1: NovaScreen (NVS) CYP450-related Enzyme Activity (ADME) Assay for human CYP19A1 (AID 2283098; active = hit-call score of the fitted dose curve at least 0.9, where 1 is the maximum;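 also: potency for inhibitors seen as loss of fluorescent enzyme signal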). In a few lines:
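Biochem, cell-free; recombinant enzyme + specific substrate; fluorescence intensity at 0.5 h post-dose; 10 uM duplicate primary, conc. series for actives; acetonitrile = negative control/baseline; positive and negative controls on every plate.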

E-selectin (Homo sapiens), sequence (P16581 whole entry, looked up): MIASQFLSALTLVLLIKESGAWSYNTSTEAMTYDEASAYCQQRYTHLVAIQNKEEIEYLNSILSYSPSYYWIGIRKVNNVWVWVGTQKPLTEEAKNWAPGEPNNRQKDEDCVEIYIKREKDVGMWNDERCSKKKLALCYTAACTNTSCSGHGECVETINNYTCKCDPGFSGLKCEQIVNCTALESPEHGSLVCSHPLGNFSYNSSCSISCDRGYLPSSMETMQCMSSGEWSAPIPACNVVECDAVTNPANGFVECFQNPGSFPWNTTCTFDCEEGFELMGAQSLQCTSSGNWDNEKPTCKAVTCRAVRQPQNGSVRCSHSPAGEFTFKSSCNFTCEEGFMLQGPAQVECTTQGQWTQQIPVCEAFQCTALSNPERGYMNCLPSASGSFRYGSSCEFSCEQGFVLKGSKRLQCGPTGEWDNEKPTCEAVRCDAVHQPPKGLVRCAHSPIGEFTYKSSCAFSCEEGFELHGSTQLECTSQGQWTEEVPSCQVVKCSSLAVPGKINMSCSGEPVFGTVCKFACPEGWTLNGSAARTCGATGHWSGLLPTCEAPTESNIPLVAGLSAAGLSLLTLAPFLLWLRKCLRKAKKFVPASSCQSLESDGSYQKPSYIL
human CYP19A1, CYP19A1 (gene 1588), sequence (P11511 whole entry, looked up): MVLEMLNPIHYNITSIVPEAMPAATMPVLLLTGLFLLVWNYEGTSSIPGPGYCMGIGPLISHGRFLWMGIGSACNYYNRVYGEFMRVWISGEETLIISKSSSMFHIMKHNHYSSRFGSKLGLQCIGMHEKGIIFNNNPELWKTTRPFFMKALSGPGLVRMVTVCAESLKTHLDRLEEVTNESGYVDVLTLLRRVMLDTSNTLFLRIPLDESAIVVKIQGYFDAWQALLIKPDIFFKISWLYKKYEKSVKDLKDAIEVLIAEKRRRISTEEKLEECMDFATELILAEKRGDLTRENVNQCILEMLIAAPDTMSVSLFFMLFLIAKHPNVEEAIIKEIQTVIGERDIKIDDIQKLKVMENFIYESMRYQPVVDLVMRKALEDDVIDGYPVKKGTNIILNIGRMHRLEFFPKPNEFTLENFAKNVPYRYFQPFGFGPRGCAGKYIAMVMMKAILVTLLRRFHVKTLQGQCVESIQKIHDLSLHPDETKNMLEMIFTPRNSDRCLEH

In the case of `CCCCCCCCCC(=O)OCC`, the half-maximal activity concentration (AC50) in assay [1] is 20 µM (active); in assay [3], 34.1 µM (active); in assay [5], 33.5 µM (active). The result in assay [2], in assay [4] and in assay [6] was inactive.

As to `CC(=O)OCC=C(C)CCC=C(C)CCC=C(C)C`, the outcome in assay [1], in assay [2], in assay [3], in assay [4], in assay [5] and in assay [6] was inactive.

Take `c1ccc2c(c1)-c1ccc3ccc4cccc5cc-2c1c3c45`: the outcome in assay [1], in assay [2], in assay [3], in assay [4], in assay [5] and in assay [6] was inactive.

Take `CCOC(=O)C=Cc1ccccc1`: the result in assay [1], in assay [2], in assay [3], in assay [4], in assay [5] and in assay [6] was inactive.

With `COC(=O)c1ccc(C(=O)OC)cc1`, the outcome in assay [1], in assay [2], in assay [3], in assay [4], in assay [5] and in assay [6] was inactive.

For `CCCCCCCC1CCCC1=O` (stereo not given), the outcome in assay [1], in assay [2], in assay [3], in assay [4], in assay [5] and in assay [6] was inactive.

For the molecule `OCC(F)(OC(F)(F)C(F)(OC(F)(F)C(F)(F)C(F)(F)F)C(F)(F)F)C(F)(F)F` (stereo not given), the AC50 is 2.96 µM (active) and 3.23 µM (active) in assay [1]; 2.03 µM (active) and 1.97 µM (active) in assay [3]; 2.22 µM (active) and 2.66 µM (active) in assay [4]; 2.09 µM (active) and 2.02 µM (active) in assay [5]; 5.05 µM (active) and 3.37 µM (active) in assay [6]. For the same molecule, the outcome in assay [2] was inactive.

For the molecule `O=S(=O)(O)C(F)(F)C(F)(F)OC(F)(F)C(F)(F)F`, the outcome in assay [1], in assay [2], in assay [3], in assay [4], in assay [5] and in assay [6] was inactive.

Consider `CCCCCCCCCCCCS`, for which the result in assay [1], in assay [2], in assay [3] and in assay [4] was inactive. In addition, the AC50 is 20 µM (active) in assay [5] and 36.1 µM (active) in assay [6].

As for `C=C1CC/C=C(\C)CC[C@@H]2[C@@H]1CC2(C)C`, the AC50 in assay [1] was 20 µM (active); in assay [3] it was 20 µM (active); in assay [4] it was 32.3 µM (active); in assay [5] it was 22.8 µM (active); in assay [6] it was 33.1 µM (active). For the same molecule, the outcome in assay [2] was inactive.

With `COc1ccccc1NC(=O)CC(C)=O`, the outcome in assay [1], in assay [2], in assay [3], in assay [4], in assay [5] and in assay [6] was inactive.

As to `CCCO[Si](OCCC)(OCCC)OCCC`, the outcome in assay [1], in assay [2], in assay [3], in assay [4], in assay [5] and in assay [6] was inactive.

With `O=C(O)C(F)(F)C(F)(F)C(F)(F)C(F)(F)C(F)(F)C(F)(F)C(F)(F)C(F)F`, the outcome in assay [1], in assay [2], in assay [3], in assay [4], in assay [5] and in assay [6] was inactive.

For the molecule `CC=CC(=O)C1=C(C)C=CCC1(C)C`, the result in assay [1], in assay [2], in assay [3], in assay [5] and in assay [6] was inactive. In addition, in assay [4], the AC50 is 0.016 µM (active).

On to `C=C(F)C(=O)OC(C(F)(F)F)C(F)(F)F`, for which the result in assay [1], in assay [2], in assay [3], in assay [4], in assay [5] and in assay [6] was inactive.

Regarding `CC(=O)c1ccc(C)cc1`, the result in assay [1], in assay [2], in assay [3], in assay [4], in assay [5] and in assay [6] was inactive.

For the molecule `c1ccc(Sc2ccccc2)cc1`, the AC50 was 30.2 µM (active) in assay [1]; 34.5 µM (active) in assay [2]; 33.9 µM (active) in assay [3]; 20 µM (active) in assay [4]; 34 µM (active) in assay [5]; 31.7 µM (active) in assay [6].

Turning to `CC(=O)CCC=C(C)CCC=C(C)C`, the result in assay [1], in assay [2], in assay [3], in assay [4] and in assay [6] was inactive. For the same molecule, the AC50 in assay [5] is 20 µM (active).

Turning to `CCCCOCCOCCO`, the outcome in assay [1], in assay [2], in assay [3], in assay [4], in assay [5] and in assay [6] was inactive.

Take `CCOC(=O)CCCCCCCCC(=O)OCC`: the result in assay [1], in assay [2], in assay [3], in assay [4], in assay [5] and in assay [6] was inactive.

`CC(C)CCCC(C)(C)O`: the outcome in assay [1], in assay [2], in assay [3], in assay [4], in assay [5] and in assay [6] was inactive.

With `CC(C)(CO)CO`, the outcome in assay [1], in assay [2], in assay [3], in assay [4], in assay [5] and in assay [6] was inactive.

On to `CC(C)(C)c1cccc(O)c1`, for which the outcome in assay [1], in assay [2], in assay [3], in assay [4], in assay [5] and in assay [6] was inactive.

Turning to `CCCCN(CCO)CCO`, the result in assay [1], in assay [2], in assay [3], in assay [4], in assay [5] and in assay [6] was inactive.

As to `CCCCC/C=C\C=C\C(=O)OCC`, the AC50 in assay [7] was 15.6 µM (active).

The values above are taken from PubChem BioAssay (EPA / NIEHS).
